High-throughput results from PubChem BioAssay.
aSyn rescue = qHTS of alpha-syn Inhibitors | AID 652106, 2013 | Potency, µM (series often up to 46.1 µM), without a hit: at the top dose growth rescue (activation), actives largely listed as activators | hit rate 0.14% among 370,000 | Yeast expressing alpha-synuclein, growth rescue, BacTiter-Glo, 24 h; note: % of control where 0% means no effect; nearly all actives have a fitted effect of over 65% in size
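Readout is rescue of growth in alpha-synuclein-expressing yeast, so inhibitors of toxicity appear as activators. Growth after 24 hr at 30 deg C in galactose medium is quantified by luminescence.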
Abeta rescue = qHTS for compounds that reverse cellular toxicity of Amyloid beta (A-beta) peptide in yeast: Primary Screen; AID 1347071, 2019; hit rate 0.063% among 410,000; yeast expressing A-beta42, growth rescue, OD600, 48 h; response scale: 0% DMSO, 100% iron-clioquinol control; Potency, µM (highest dose often 46.1 µM), actives largely listed as activators; note: nearly all actives have a fitted effect of over 55% in size
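Growth rescue measured by 600 nm absorbance after 48 h yeast culture at 30 C with compound. Values normalized between DMSO and an equimolar ferric chloride plus clioquinol control.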
FUS yeast rescue = qHTS for Suppressors of FUS Proteinopathy: Primary screen using FUS-linked yeast assay; S. cerevisiae FUS-expressing, growth rescue, OD600, 24 h; hit rate 0.24% among 390,000; Potency, µM (titrated, usually from 76.6 µM), hits mostly activators; AID 1347120, 2019;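 note: plate controls were DMSO vehicle for no effect and reference control for full effect; nearly all actives have a fitted effect of over 55% in size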
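Steps: raffinose overnight preculture; dilution to OD 0.005 in 2% galactose minimal medium; compound addition (concentration series); 24hr at 30C, 99% humidity; absorbance read at 600 nm.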
TDP43 rescue = qHTS of TDP-43 Inhibitors; TDP-43 expressing yeast growth rescue, BacTiter-Glo, 24 h; Potency, µM (titrated, usually from 46.1 µM), for the others: at the highest dose growth rescue (activation), usual class: activators; hit rate 1.8% among 410,000; AID 652104, 2013; note: % of control where 0% means no effect; nearly all actives have a fitted effect of over 50% in size
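In this qHTS, compounds that restore growth of yeast expressing TDP-43 appear as activators. Cells (OD600=0.02, galactose medium, raffinose-pregrown) are incubated with compound 24 hr at 30 deg C and growth is quantified by BacTiter-Glo.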
An asterisk follows results filed as active; i = inactive; ? = inconclusive; . = no result shown; [ ] = remark or other dose. Sampled rows, rich in hits. Any-hit rate of the full collection: about 2.1%. Calls come from the whole dose curve; as a rule, active = well fitted curve in the direction sought with a large enough effect; inconclusive = small, poorly fitted or top-dose-only effect, or another doubt; inactive = no such curve, though single readings can be large; an effect the other way counts as inactive or inconclusive. Potency is the fitted concentration of half-maximal effect.

SMILES | aSyn rescue | Abeta rescue | FUS yeast rescue | TDP43 rescue
O=C1c2[nH]nc(-c3ccccc3O)c2C(c2ccc(F)cc2)N1Cc1ccco1 (stereo not drawn) | 5% | i | 45µM* | 27%
Cc1cc(/C=C/C(=O)O)c(C)n1-c1ccc(Cl)cc1 | 10µM* | i | i | ?
Cc1ccc(NC(=O)/C=C/C(=O)O)c([N+](=O)[O-])c1 | 6% | i | i | 26%
C=C1CC(COc2cc(=O)oc3ccccc23)(c2ccccc2)OC1=O (stereo not drawn) | 18% | i | . | 7%
COc1cnn(-c2ccc(C)cc2)c(=O)c1Br | 0% | i | i | ?
O=C(CSc1cn(CC(=O)N2CCCCC2)c2ccccc12)Nc1ccccc1F | . | i | i | 25%
Cc1ccc(OCc2nc(C#N)c(NCc3ccc4c(c3)OCO4)o2)cc1 | 7% | i | i | 11µM*
COc1ccccc1N1CCN(C(=O)c2cc3c(s2)CCCCC3)CC1 | 2% | i | i | 22µM*
CCOC(=O)c1sc2nccc(N(C)C)c2c1N=CNOCc1c(F)cccc1Cl | 5% | i | i | 18µM*
O=C(NCc1ccccc1Cl)c1cnc2n(c1=O)CCS2 | -2% | i | i | ?
NC(=Nc1nc(-c2ccccn2)cc2ccccc12)c1ccccn1 | ? | ? | . | 3.2µM*
COc1ccc(NC(=O)CN(c2ccc(C)cc2)S(=O)(=O)c2cccs2)cc1 | . | i | i | 24%
O=[N+]([O-])c1cccc(-c2ccc(SCc3cccnc3)nn2)c1 | 8% | i | i | 16µM*
N[C@H](C(=O)O)[C@H](Cc1ccccc1)C(=O)O | 4% | . | . | .
Cc1ccc(NC(=O)CN2C(=O)COc3ccc(S(=O)(=O)N4CCCCC4)cc32)cc1N(C)C | . | i | i | 21%
COc1cc(C(O)c2nc(-c3cccc(C(C)C)c3)cs2)ccc1F (stereo not drawn) | -20% | i | i | 22µM*
Clc1ccccc1-c1nnc(COc2ccccc2)o1 | . | i | i | 9%
O=c1c(=O)n(-c2cccc(Cl)c2)ccn1Cc1cccc(F)c1 | . | i | i | 5%
O=C(Nc1ccc2c(c1)OCO2)N1CCN(c2cccc(C(F)(F)F)c2)CC1 | -9% | i | i | 10µM*
Clc1ccc(-c2nnc(C3CCCCC3)o2)cc1 | -3% | i | i | 11µM*
O=[N+]([O-])c1ccc2c(c1)/C(=N\O)c1ccccc1-2 | 0% | i | i | -3%
O=C(Cc1c(F)cccc1Cl)OCC(=O)N1CCc2ccccc21 | 7% | i | i | 11µM*
COCCCNc1nc2ccccc2nc1NS(=O)(=O)c1ccccc1 | -1% | i | i | 19%
c1coc(-c2nnc3sc(Cc4cccs4)nn23)c1 | -4% | i | 10µM* | -6%
Cn1c(COc2ccccc2)nnc1SCC(=O)Nc1ccc(S(=O)(=O)Nc2nccs2)cc1 | . | . | i | .
SMILES | aSyn rescue | Abeta rescue | FUS yeast rescue | TDP43 rescue
CC(C)CC(=O)Nc1nnc(CCc2ccccc2)s1 | -1% | i | i | 18%
Cn1cc(-c2cccc3[nH]cc(-c4ccccc4)c23)c2ccccc21 | . | . | i | .
Cc1cccc2sc(NC(=O)CN(C)S(=O)(=O)c3ccc(Br)s3)nc12 | 5% | i | i | ?
COc1ccc(C(O)c2nc(-c3ccc(F)cc3OC)cs2)cc1 (stereo not drawn) | 0% | ? | i | 22µM*
c1ccc(CNc2nc3c(-c4ccccc4)nnn3c3ccccc23)cc1 | . | i | i | 28%
CC(=O)c1ccccc1NC(=O)COC(=O)C1CCCN1S(=O)(=O)c1ccccc1F (stereo not drawn) | 14µM* | i | i | 17%
Cc1ccc(SCc2ccc(C(=O)Nc3nccs3)o2)cc1 | 4% | ? | i | 13µM*
N#Cc1cccc(NC(=O)c2cc3c(s2)-c2ccc(Cl)cc2SC3)c1 | . | i | i | 10%
CCOc1ccccc1CNC(=O)c1sc2ncccc2c1-n1cccc1 | . | i | i | 7%
COc1ccc(NC(=O)CCS(=O)(=O)c2nc(-c3ccc4c(c3)OCO4)cc(C(F)(F)F)n2)cc1 | . | i | i | ?
CC(=O)c1ccc(Nc2cc(C)nc3nc(Cc4ccccc4)nn23)cc1 | . | i | i | 24%
CCn1cc(C(=O)N(C)Cc2ccccc2)c(=O)c2cc(S(=O)(=O)N3CCCCC3)ccc21 | . | i | i | 9%
Cc1ccc(Nc2c(-c3ccc(C)o3)nc3cnccn23)cc1 | -86% | i | i | 22µM*
CSc1nnc2c(n1)c(C)nn2-c1cccc(C)c1 | -9% | i | i | 13µM*
COc1ccc(NC(=O)CCc2nc3cccnc3n2-c2ccccc2)cc1Cl | . | i | i | 6%
CCCCc1ccc(NC(=S)NCC2CCCO2)cc1 (stereo not drawn) | -12% | 13µM* | i | -3%[0.397 µM]
O=c1oc(CCCO)cc2ccc(C#Cc3ccsc3)cc12 | -10% | i | i | 14%
O=C(Nc1c(Cl)cc([N+](=O)[O-])cc1Cl)c1cc(Cl)ccc1O | -15% | . | . | .
CCOc1ccc(NC(=S)NC(=O)c2c(Cl)cnn2CC)c([N+](=O)[O-])c1 | 2% | i | . | 5%
CC(C)(C)S(=O)N1Cc2cc(C(=O)NCC(F)(F)F)nc(-c3cccc(-c4cccc(F)c4)c3)c2[C@@H]1CCO (stereo partly drawn) | -2% | i | 22µM* | 16%
CC(C)CC(C(=O)OCC(=O)Nc1cccc(Cl)c1)N1C(=O)C2CC=CCC2C1=O (stereo not drawn) | 24% | i | . | 35µM*
c1csc(-c2nc3c4ccccc4c4ccccc4c3[nH]2)c1 | 3% | i | i | 20µM*
COc1cc2sc(-c3ccccc3OC)c(-c3ccc(O)cc3)c2cc1OC | -1% | i | i | 16µM*
COC(=O)c1ccc(/C=C/C(=O)O)cc1 | -7% | i | i | 35µM*
Cc1cccc(C(C)Nc2ccc([N+](=O)[O-])cn2)c1 (stereo not drawn) | 0% | i | i | 18µM*
SMILES | aSyn rescue | Abeta rescue | FUS yeast rescue | TDP43 rescue
COc1ccc(/C=C/C(=O)c2ccc[nH]2)c(OC)c1OC | 0% | i | i | 14µM*
Clc1cccc(-c2nc3ccc(Cl)cn3c2Cc2ccsc2)c1 | 0% | i | i | ?
CC(=O)N1N=C(c2ccccc2)CC1c1cn(C)c2ccccc12 (stereo not drawn) | 20% | i | . | 20µM*
CCNC(=S)N/N=C(\C)c1ccc2ccccc2c1OC(F)F | -9% | 5.6µM* | ? | ?
C#CCOCCOCCOCCNc1nc(N2CCN(C(=O)CCCCCCCCCCNC(=O)[C@H](CO)n3cc(CCCSC)nn3)CC2)nc(N2CCN(C(=O)CCCCCCCCCCNC(=O)[C@H](CCCCN)n3cc(CCO)nn3)CC2)n1 | -23% | i | 13µM* | ?
CCOC(=O)c1cc2c(=O)n3ccccc3nc2n(C(C)C)c1=NC(=O)c1cc2ccccc2o1 | . | i | i | 18%
Cc1c(-c2ccccc2)c(=O)oc2c(CN3CCCC3)c(O)ccc12 | . | i | i | 20%
O=C(O)c1ccc(N/N=C/c2ccc(-c3cccc(Cl)c3)o2)cc1 | -16% | i | i | 18µM*
